The source made the active and inactive calls. Unless noted, how the calls were made is not given here.
Columns and labels:
[1] = tested on: Wnt5a (protein binding on small-molecule microarray); experiment: Wnt5a binders on small-molecule microarray, primary screen, biophysical, 635/667 nm fluorescence (AID 1142); conditions: 635 nm fluorescence, higher = more signal;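 further: fluorescence read at 667 nm with signal to noise per printed feature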
[2] = cell viability in Huh7 cells, primary screen, cytotoxicity control for HCV replication inhibitor project, CellTiter-Glo luminescence, basal, 48 h (AID 1143); conditions: Huh7 HCV replicon, higher = more signal, called active from +8 up or from −8 down;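 further: Huh7 hepatoma cells carrying a hepatitis C replication reporter with no stimulus; test concentration not given here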
[3] = P. aeruginosa biofilm formation inhibitors, primary screen, PAO1 strain, BacTiter-Glo luminescence, LB-PBS (AID 1144); conditions: 12 h, higher = more signal
[4] = CREB reporter modulators without forskolin, primary screen, cell-based, PC12, CRE-LacZ reporter, unstimulated (AID 1145); conditions: no forskolin, luminescence, 4.5 h, higher = more signal, called active from +8 up or from −8 down
[5] = CREB reporter modulators under forskolin, primary screen, cell-based, PC12, CRE-LacZ reporter, forskolin-stimulated (AID 1146); conditions: luminescence, 4.5 h, higher = more signal, called active from +8 up or from −8 down;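 further: PC12 cells with 6xCRE LacZ reporter stimulated by forskolin 10 µM; beta-galactosidase reporter signal reflecting CREB driven transcription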
[6] = target: Streptavidin (Streptomyces avidinii) (UniProt P22629); experiment: streptavidin binders on small-molecule microarray, primary screen, artefact control for SMM compound annotation, biophysical, 635/667 nm fluorescence (AID 1147); conditions: streptavidin binding, higher = more signal;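 further: signal reflects streptavidin binding to arrayed compounds as a control protein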
Sequence of Streptavidin (Streptomyces avidinii) (P22629 whole entry, looked up): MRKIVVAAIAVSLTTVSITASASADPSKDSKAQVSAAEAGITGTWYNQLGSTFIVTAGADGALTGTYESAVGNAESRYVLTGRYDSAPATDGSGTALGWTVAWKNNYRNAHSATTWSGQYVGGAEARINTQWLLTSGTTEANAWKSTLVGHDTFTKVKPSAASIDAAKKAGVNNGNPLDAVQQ

[7] = small-molecule binders of probe aInhba, primary screen, biochemical, small-molecule microarray, 635/667 nm fluorescence (AID 1148); conditions: higher = more signal;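 further: score merges 667nm spot fluorescence with signal-to-noise for antibody binding to printed compounds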
[8] = target: Torsin-1A (Homo sapiens) (UniProt O14656); experiment: torsin A binders from cell lysate, primary screen, small-molecule microarray, wild-type, 635/667 nm (AID 1149); conditions: COS7 hTOR1A-WT lysate, 635 nm fluorescence, higher = more signal
Sequence of Torsin-1A (Homo sapiens) (O14656 whole entry, looked up): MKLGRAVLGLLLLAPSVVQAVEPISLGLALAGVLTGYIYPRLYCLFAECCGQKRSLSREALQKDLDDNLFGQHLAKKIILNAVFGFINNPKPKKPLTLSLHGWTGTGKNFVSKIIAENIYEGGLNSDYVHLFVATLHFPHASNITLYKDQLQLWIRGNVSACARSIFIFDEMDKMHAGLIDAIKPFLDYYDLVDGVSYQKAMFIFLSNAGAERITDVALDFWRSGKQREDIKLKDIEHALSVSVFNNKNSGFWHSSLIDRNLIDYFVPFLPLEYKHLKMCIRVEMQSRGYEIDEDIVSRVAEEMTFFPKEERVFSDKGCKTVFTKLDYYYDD

[9] = target: Torsin-1A (Homo sapiens) (UniProt O14656); experiment: small-molecule binders of mutant TOR1A in lysate, primary screen, cell lysate, small-molecule microarray, COS7 lysate, 635/667 nm fluorescence (AID 1150); conditions: COS7 hTOR1A mutant lysate, 635 nm fluorescence, higher = more signal;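 further: score pools 667 nm emission and signal to noise measuring lysate protein binding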
[10] = tested on: Sonic hedgehog protein (Shh); experiment: small-molecule binders of Shh protein, primary screen, biochemical, small-molecule microarray, 635/667 nm fluorescence (AID 1151); conditions: small-molecule microarray binding, 635 nm fluorescence; higher = more signal;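 further: Shh protein binding to compounds spotted on small-molecule microarray slides; score combines spot fluorescence intensity with signal-to-noise across triplicate slides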

SMILES	composite z-score [1]	z-score [2]	z-score [3]	z-score [4]	z-score [5]	composite z-score [6]	composite z-score [7]	composite z-score [8]	composite z-score [9]	composite z-score [10]
O=C(NCc1ccc(F)cc1)[C@H]1C[C@H]2C(=O)NCC(=O)N2[C@H]1c1ccc(O)cc1	0.205	-0.764 (inactive)	0.3 (inactive)	0.0124 (inactive)	-0.0067 (inactive)	-0.311	0.177	0.134	1.82	1.69
O=C1OCCC=C[C@H]2OC34C=CCN(c5ccc6ccccc6c5)C(=O)[C@H]3N(CCCO)C(=O)[C@@H]4C12 (stereo not given in full)	-1.2	-2.26 (inactive)	-0.633 (inactive)	-0.0778 (inactive)	-0.301 (inactive)	-1.16	-0.239	-1.44	-1.79	-1.93
O=C1[C@H]2C=C(I)[C@H](C[C@@H]2OCCOCCO)[C@@]12CO2	0.0712	1.05 (inactive)	-0.0471 (inactive)	1.67 (inactive)	0.839 (inactive)	1.08	-0.106	0.48	-0.0946	0.719
COCC(=C=CC[C@H](O)c1ccc(OCCO)cc1)CCO	0.0048	0.287 (inactive)	0.163 (inactive)	2.44 (inactive)	-0.419 (inactive)	-0.407	0.138	1.91	0.911	1.96
CC(C)(C)OC(=O)CC[C@@]1(C(=O)NCC(O)CO)N=C(c2ccc(OCCCO)cc2)O[C@@H]1c1ccccc1CN=[N+]=[N-] (stereo not given in full)	0.167	0.0366 (inactive)	-0.719 (inactive)	1.98 (inactive)	-0.424 (inactive)	1.14	-0.0021	1.48	0.654	-0.157
CCCCCCCCCCC(O)C1C=CC2C(=O)N(c3ccccc3)C(=O)C2N1Nc1ccc(C#N)cc1 (stereo not given)	0.525	-3.71 (inactive)	-0.209 (inactive)	-0.519 (inactive)	0.407 (inactive)	1.66	0.215	0.225	0.646	0.314
COc1ccc([Si](C)(C)[C@@H]2[C@@H](CCO)O[C@]3(C(=O)N(Cc4cccc(NC(=O)[C@H](C)O)c4)c4ccccc43)[C@H]2C)cc1	0.736	-8.02 (active)	-1.07 (inactive)	10.2 (active)	-1.88 (inactive)	0.887	-0.128	0.23	0.97	0.533
CCOC(=O)C1=CC[C@@H](c2ccccc2)N(S(=O)(=O)c2ccc(C)cc2)[C@H]1c1ccccc1	0.144	-3.01 (inactive)	1.29 (inactive)	-0.0228 (inactive)	1.31 (inactive)	1.46	0.115	0.345	0.626	-0.627
C=C(COC)C(=O)CC[C@@H](OC(C)=O)c1cccc(OCCO)c1	-0.124	-0.3 (inactive)	0.423 (inactive)	3.3 (inactive)	2.95 (inactive)	-1.07	-0.128	0.672	-0.708	0.358
CCOC(=O)C[C@H]1[C@H](OC(=O)c2cc3ccccc3oc2=O)[C@@H](NC(=O)CC(C)C)c2cc(OCCCO)ccc2N1C(=O)c1ccc2ccccc2n1	-0.0457	0.152 (inactive)	0.152 (inactive)	4.46 (inactive)	0.446 (inactive)	0.138	-0.128	-0.0914	0.234	1.41
C=C[C@H](C)[C@H](OC(=O)Nc1ccc(SC)cc1)c1ccc(OCCO)cc1	0.448	-3.53 (inactive)	0.0722 (inactive)	7.78 (inactive)	1.58 (inactive)	0.374	-0.0221	0.766	0.937	1.33
CCOC(=O)C[C@H]1[C@H](OC(=O)Cc2ccc3c(c2)OCO3)[C@@H](NC(=O)c2ccc3ccccc3n2)c2cc(OCCCO)ccc2N1C(=O)c1ccccc1	0.151	-0.301 (inactive)	-0.283 (inactive)	7.23 (inactive)	0.613 (inactive)	0.386	0.0074	0.526	0.302	0.826
C=CCC(OC(C)=O)[C@@H]1[C@@H](N(Cc2cccc3ccccc23)C(=O)Cc2ccc(OC)cc2)c2cc(OCCCO)ccc2N1C(=O)c1ccc(-c2ccccc2)cc1 (stereo not given in full)	-0.213	-1.22 (inactive)	1.16 (inactive)	0.106 (inactive)	-0.375 (inactive)	0.107	-0.0762	-0.452	0.0437	0.112
COc1cc2c(cc1O)C(C1CC1)N(Cc1cccc(OC(F)(F)F)c1)CC2 (stereo not given)	0.0616	-3.88 (inactive)	0.73 (inactive)	-0.581 (inactive)	0.0388 (inactive)	-0.41	-0.285	-0.0876	0.315	0.908
